In the library only some 18% were active in any assay of this set; here they are far more common.
IL1B secr inh – blocks inflammasome-driven IL-1 beta release. THP-1 LPS/ATP IL-1B secretion, AlphaLISA, 16 h; hits give low values. AID 743279. activity change, % at 57.5 µM. 360,000 tested, 4.7% active; in the data active means activity change below about -50%; inconclusive means mostly about -30% to -49%; further: on the % scale 0 is the no-effect control and ±100 the full control effect
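Secreted IL-1B measured by AlphaLISA bead assay after 16 h compound exposure of THP-1 cells; compounds (final up to 57.5 uM) added 1 h before LPS (250 ng/mL) and ATP (1.25 mM) stimulation; lower signal means less secretion.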
TDP1 block – blocks human tyrosyl-DNA phosphodiesterase 1; Potency, µM (doses to about 130 µM), for inactives: at the highest dose activity change, negative = inhibition, actives largely listed as inhibitors; recombinant TDP1, AlphaScreen DNA substrate cleavage; 350,000 tested, 0.28% active; further: potency means the concentration at half of the fitted maximal effect; on the % scale 0 is the no-effect control and ±100 the full control effect; nearly all actives have a fitted effect of over 40% in size
Target sequence (Q9NUW8 whole entry, looked up): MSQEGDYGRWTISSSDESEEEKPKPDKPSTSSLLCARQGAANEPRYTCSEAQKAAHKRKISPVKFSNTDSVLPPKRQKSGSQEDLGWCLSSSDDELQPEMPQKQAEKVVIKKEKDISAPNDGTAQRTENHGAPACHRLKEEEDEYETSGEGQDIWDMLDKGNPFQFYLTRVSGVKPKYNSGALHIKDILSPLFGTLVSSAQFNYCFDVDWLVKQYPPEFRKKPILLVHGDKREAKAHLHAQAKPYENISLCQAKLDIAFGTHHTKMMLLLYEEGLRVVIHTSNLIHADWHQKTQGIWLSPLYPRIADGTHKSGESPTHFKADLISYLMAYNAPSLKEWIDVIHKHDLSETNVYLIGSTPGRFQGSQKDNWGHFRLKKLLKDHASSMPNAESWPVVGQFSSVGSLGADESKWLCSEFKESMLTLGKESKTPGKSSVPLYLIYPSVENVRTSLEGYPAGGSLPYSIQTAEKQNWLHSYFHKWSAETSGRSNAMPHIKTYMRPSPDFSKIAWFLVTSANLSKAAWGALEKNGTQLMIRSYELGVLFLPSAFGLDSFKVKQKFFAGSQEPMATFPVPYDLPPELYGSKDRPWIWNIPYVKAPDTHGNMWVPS
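Recombinant E. coli-expressed Tdp1 (1 nM) preincubated with compound 15 min at RT, then 5'-biotin/3'-phosphotyrosine-FITC DNA substrate (15 nM) added for 5 min. AlphaScreen beads (10 ug/ml) added, 10 min RT; tyrosine-FITC cleavage read as signal loss.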
DT40 TDP1 CPT – growth inhibition of DT40 Tdp1-/-;hTDP1 cells with camptothecin (screen for TDP1 inhibitors). chicken DT40 Tdp1-/-;hTDP1 cells + 20 nM CPT, ATP luminescence, 48 h. Potency, µM (titrated, usually from 46.2 µM), for the others: at the highest dose activity change, negative = growth inhibition, most hits filed as inhibitors. 420,000 tested, 12% active. AID 686979; further: potency means the concentration at half of the fitted maximal effect; on the % scale 0 is the no-effect control and ±100 the full control effect; nearly all actives have a fitted effect of over 55% in size
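Chicken DT40 Tdp1-/- cells complemented with human TDP1, 400 cells/well, exposed to compounds plus 20 nM camptothecin for at least 48 h at 37 C; viability read as ATP content by CellTiter-Glo luminescence.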
HepG2 viability – counter-screen for TGF-b inhibitors: cytotoxicity in HepG2 cells; HepG2 CAGA-GFP viability, ATP luminescence, 18 h; Potency, µM (highest dose often 46.1 µM), for inactives: top-dose activity change, negative = cytotoxicity, hits mostly cytotoxic; 410,000 tested, 0.76% active; further: potency means the concentration at half of the fitted maximal effect
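CellTiter-Glo luminescence gave cytotoxicity after 18 hours at 37 degrees C. The cells were HepG2 CAGA-GFP in 1% FBS DMEM, stimulated with 500 pg/mL TGF-beta after compound addition. %Activity was normalised to no-cell wells (complete cell-killing) and DMSO (no toxicity), and curves were fitted and classified.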
DT40 TDP1 no CPT – qHTS for Inhibitors of human tyrosyl-DNA phosphodiesterase 1 (TDP1): qHTS in cells in absence of CPT | DT40 Tdp1-/- hTDP1 cells, no CPT, ATP luminescence, 48 h | Potency, µM (highest dose often 46.2 µM), for the others: top-dose activity change, negative = growth inhibition, usual class: inhibitors | 420,000 tested, 15% active | AID 686978, 2013; further: potency means the concentration at half of the fitted maximal effect; on the % scale 0 is the no-effect control and ±100 the full control effect; nearly all actives have a fitted effect of over 55% in size
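A cellular qHTS used chicken DT40 cells lacking endogenous Tdp1 but carrying stably transfected human TDP1. Compounds were applied without camptothecin, and cell growth kinetics were judged by ATP-dependent luminescence after ≥48 hr.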
TGFb SMAD3 inh – inhibitors of TGF-b signaling; AID 588855; HepG2 CAGA-GFP TGF-b/SMAD3 reporter, GFP fluorescence, 18 h; TGF-beta stimulated, 500 pg/mL final; 410,000 tested, 1.2% active; Potency, µM (titrated, usually from 46.1 µM), inactives show top-dose activity, negative = inhibition, actives largely listed as inhibitors; further: potency means the concentration at half of the fitted maximal effect; on the % scale 0 is the no-effect control and ±100 the full control effect; nearly all actives have a fitted effect of over 65% in size
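HEPG2 CAGA-GFP, 1000 cells/well; 2 h settle, 37 C; cpd via pin tool; TGF-b 500 pg/mL final; 18 h, 37 C; GFP imaging ex488/em500-530; %Activity normalised to -TGF-b and +DMSO controls; CRC fit, curve class.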
An asterisk follows results filed as active; [ ] = dose if it differs, or a comment. Unless noted, the call rests on the fitted dose curve; in most records, active means well fitted curve in the direction sought with a large enough effect; inconclusive means small, poorly fitted or top-dose-only effect, or another doubt; inactive means no such curve, though single readings can be large; an effect the other way counts as inactive or inconclusive.

S=C1SCCCN1Cc1ccc(Cl)cc1 was read as IL1B secr inh 2, DT40 TDP1 CPT inconclusive, HepG2 viability -8%, DT40 TDP1 no CPT inconclusive and TGFb SMAD3 inh 2%.
Screening Cc1ccc(NC(=O)CSc2nccn2C2CCCC2)cc1Cl returned TDP1 block 12%, DT40 TDP1 CPT inconclusive, HepG2 viability -27%, DT40 TDP1 no CPT inconclusive and TGFb SMAD3 inh -11%.
For CC1=C(C(=O)N(C)C)CC(CC(=O)NCC2CCCCC2)C(=O)N1Cc1ccccc1 (configuration not stated) the results were IL1B secr inh 1, DT40 TDP1 CPT -13%, HepG2 viability 1%, DT40 TDP1 no CPT -14% and TGFb SMAD3 inh 9%.
Screening N#CCSc1nc2sc3c(c2c(=O)n1C1CCCCC1)CCCC3 returned IL1B secr inh inconclusive, TDP1 block 1%, DT40 TDP1 CPT inconclusive, HepG2 viability 4%, DT40 TDP1 no CPT 23µM* and TGFb SMAD3 inh 10%.
`CCOC(=O)c1ccccc1NC(=O)C1CC(=O)N(C2CCCCC2)C1` (configuration not stated) gave IL1B secr inh -24, TDP1 block -3%, DT40 TDP1 CPT -20%, HepG2 viability 0%, DT40 TDP1 no CPT -3% and TGFb SMAD3 inh 3%.
For CC(=O)N1CCCc2cc(S(=O)(=O)NCCC3=CCCCC3)ccc21 the results were IL1B secr inh 23, TDP1 block 3%, DT40 TDP1 CPT 10µM*, HepG2 viability -29%, DT40 TDP1 no CPT 11µM* and TGFb SMAD3 inh -11%.
`COc1ccc(C2=NN(C(=O)c3ccccc3)C(c3ccc(OC)c(OC)c3)C2)cc1OC` (configuration not stated) gave IL1B secr inh inconclusive, DT40 TDP1 CPT -26%, HepG2 viability -11%, DT40 TDP1 no CPT 4% and TGFb SMAD3 inh 0%.
Cc1ccc(C(=O)NCCc2c[nH]c3ccccc23)c(C)c1 was read as IL1B secr inh -10, DT40 TDP1 CPT -7%, HepG2 viability -6%, DT40 TDP1 no CPT -44% and TGFb SMAD3 inh 4%.
For CC(=O)c1ccc(N2CCN(c3ccc(C(N)=O)cc3[N+](=O)[O-])CC2)cc1 the results were IL1B secr inh 5, TDP1 block 4%, DT40 TDP1 CPT inconclusive, HepG2 viability -17%, DT40 TDP1 no CPT inconclusive and TGFb SMAD3 inh 2%.
`CCC(C)C(NC(=O)c1ccccc1)C(=O)N1CCN(C(=O)c2ccccc2)CC1` (configuration not stated) gave IL1B secr inh 15, DT40 TDP1 CPT inconclusive, HepG2 viability 11%, DT40 TDP1 no CPT inconclusive and TGFb SMAD3 inh -5%.
`Cc1ccccc1S(=O)(=O)NC(=O)C1(C)CCN1C(=O)C1(c2ccc(Cl)cc2)CCC1` (configuration not stated) gave IL1B secr inh 0, DT40 TDP1 CPT inconclusive, HepG2 viability -21%, DT40 TDP1 no CPT -21% and TGFb SMAD3 inh -1%.
COc1ccc(-n2c(=S)[nH]c3cc(C(=O)Nc4ccc(C)c(F)c4)ccc3c2=O)c(OC)c1 was read as IL1B secr inh -8, TDP1 block 4%, DT40 TDP1 CPT inconclusive, HepG2 viability -8%, DT40 TDP1 no CPT inconclusive and TGFb SMAD3 inh -19%.
COc1ncc2nc(-c3ccccc3)c(=O)n(C[C@H]3CCCO3)c2n1 was read as DT40 TDP1 CPT 16% and DT40 TDP1 no CPT -19%.
`O=C(Nc1cccc(CNCCc2c[nH]c3ccccc23)c1)c1ccccc1Cl` gave IL1B secr inh inconclusive, DT40 TDP1 CPT inconclusive, HepG2 viability -79%, DT40 TDP1 no CPT 18µM* and TGFb SMAD3 inh inconclusive.
COc1cc2c(NC3CCN(C)CC3)nc(N3CCCN(C)CC3)nc2cc1OCCCCCCN(C)C was read as DT40 TDP1 CPT 16µM*, HepG2 viability 0%, DT40 TDP1 no CPT inconclusive and TGFb SMAD3 inh inconclusive.
CCc1c(C)sc2nc(SCC(=O)Nc3cc(C)on3)n(CCOC)c(=O)c12 was read as IL1B secr inh -5, TDP1 block 2%, DT40 TDP1 CPT inconclusive, HepG2 viability -1%, DT40 TDP1 no CPT 1.2µM* and TGFb SMAD3 inh -1%.
Screening CCOc1ccc(NC(=O)CN(C)C(=O)c2ccccc2OCc2c(C)noc2C)cc1OCC returned IL1B secr inh 7, TDP1 block -1%, DT40 TDP1 CPT inconclusive, HepG2 viability -3%, DT40 TDP1 no CPT 0.65µM* and TGFb SMAD3 inh 4%.
c1ccc(CNc2nc(-c3cccs3)nc3ccccc23)cc1 was read as TDP1 block -3%, DT40 TDP1 CPT inconclusive, HepG2 viability -35%, DT40 TDP1 no CPT inconclusive and TGFb SMAD3 inh inconclusive.
Screening O=C(Cc1csc(Nc2nc(=S)[nH]c3ccccc23)n1)N1CCN(c2cccc(C(F)(F)F)c2)CC1 returned IL1B secr inh 41, TDP1 block 8%, DT40 TDP1 CPT inconclusive, HepG2 viability -20%, DT40 TDP1 no CPT 16µM* and TGFb SMAD3 inh -2%.
`COc1ccc(CCNC(=O)c2coc3ccccc3c2=O)cc1OC` gave IL1B secr inh 7, DT40 TDP1 CPT -21%, HepG2 viability 21%, DT40 TDP1 no CPT -28% and TGFb SMAD3 inh 8%.
`COc1ccc(OC)c(/C=N/Nc2nncn2/N=C/c2cc(OC)ccc2OC)c1` gave IL1B secr inh inconclusive, TDP1 block 6%, DT40 TDP1 CPT 8.2µM*, HepG2 viability -8%, DT40 TDP1 no CPT 7.3µM* and TGFb SMAD3 inh -18%.
`COc1cccc(CNC(=O)CCNS(=O)(=O)c2ccc(Br)s2)c1` gave IL1B secr inh 20, TDP1 block 0%, DT40 TDP1 CPT inconclusive, HepG2 viability -2%, DT40 TDP1 no CPT inconclusive and TGFb SMAD3 inh -3%.
For COc1cc(CNCCO)cc(Br)c1OCc1ccccc1 the results were IL1B secr inh -1, TDP1 block -2%, DT40 TDP1 CPT -11%, HepG2 viability -25%, DT40 TDP1 no CPT -24% and TGFb SMAD3 inh 1%.
COc1ccc(C)cc1NC(=O)Nc1cccc(OCc2cc(=O)n3ccc(C)cc3n2)c1 was read as TDP1 block 8%, DT40 TDP1 CPT 9.2µM*, HepG2 viability -3%, DT40 TDP1 no CPT 9.2µM* and TGFb SMAD3 inh 17%.

Screens as filed in PubChem.
